The list is not random: actives were taken first. Their share in the collection is about 3.5%.
Tb PYK inh: blocks Trypanosoma brucei pyruvate kinase; Q57TT1; TbPYK enzyme, Kinase-Glo Plus ATP luminescence, 45 min; 0.12% of 410,000 active; Potency, µM (highest dose often 76.8 µM), for the others: at the highest dose activity, negative = inhibition, hits mostly inhibitors; further: on the % scale 0 is the no-effect control and ±100 the full control effect; nearly all actives have a fitted effect of over 50% in size
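Luminescent Kinase-Glo Plus end-point after 45 min room-temperature reaction of T. brucei pyruvate kinase started with 130 uM ADP (final). Buffer TEA 50 mM pH 7.2 with KCl, MgCl2, BSA, Tween-20; titration-based qHTS with fitted concentration-effect curves.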
NS1 inh: influenza NS1 inhibition; Potency, µM (series often up to 46.1 µM), inactives show top-dose activity, positive = more growth; 0.4% of 270,000 active; calls by dose curve; further: actives are rising curves; nearly all actives have a fitted effect of over 50% in size
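A cell-based growth assay was used: compounds that relieve NS1-induced slow growth of budding yeast raise OD600. Assay medium was yeast nitrogen base with ammonium sulphate and -URA supplement, pH 6.0, with 2% galactose.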
Sm TGR inh: inhibitors of Schistosoma mansoni thioredoxin glutathione reductase. Q962Y6. AID 485364. 3% of 360,000 active. Potency, µM (series often up to 114 µM), for the others: at the top dose activity change, negative = inhibition, hits mostly inhibitors. purified TGR, DTNB reduction, TNB absorbance 405 nm; further: on the % scale 0 is the no-effect control and ±100 the full control effect; nearly all actives have a fitted effect of over 60% in size
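First, TGR (20 nM dispensed) and NADPH were mixed with compound. Second, a 15 min room-temperature incubation followed. Third, further NADPH and then DTNB were added to start the reaction. Finally, TNB absorbance was monitored kinetically.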
FBPA Giardia inh: blocks Giardia fructose-bisphosphate aldolase activity. A8B2U2. purified Giardia FBPA. Potency, µM (series often up to 59.6 µM), without a hit: at the highest dose activity, negative = inhibition, hits mostly inhibitors. 0.71% of 290,000 active. AID 2451; further: on the % scale 0 is the no-effect control and ±100 the full control effect; nearly all actives have a fitted effect of over 55% in size
Target sequence (A8B2U2 whole entry, looked up): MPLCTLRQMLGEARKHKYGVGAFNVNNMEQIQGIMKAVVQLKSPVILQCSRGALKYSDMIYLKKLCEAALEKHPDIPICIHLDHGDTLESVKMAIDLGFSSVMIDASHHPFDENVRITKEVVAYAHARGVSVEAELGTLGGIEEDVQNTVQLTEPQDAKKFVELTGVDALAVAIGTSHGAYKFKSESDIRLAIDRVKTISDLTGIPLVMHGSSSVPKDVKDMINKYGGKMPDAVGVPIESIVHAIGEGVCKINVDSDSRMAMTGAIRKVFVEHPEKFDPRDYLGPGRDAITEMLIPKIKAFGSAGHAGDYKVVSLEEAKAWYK
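Giardia FBPA (40 nM reagent) was preincubated 10 min at RT with compound (up to 57.5 uM final), then substrate plus GAPDH/TPI/NAD/arsenate coupling system with diaphorase/resazurin was added; resorufin fluorescence (525/598 nm) was read after 20 min.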
RE007 growth inh: less growth of the S. pombe RE007 Vpr strain | 0.21% of 360,000 active | Potency, µM (series often up to 92.2 µM), for the others: top-dose activity change, negative = less growth, hits mostly inhibitors | S. pombe RE007 Vpr strain, BacTiter-Glo ATP luminescence, 24 h | AID 651644; active means well fitted falling curve with a large enough effect; inconclusive means small, poorly fitted or top-dose-only effect; inactive means no such curve, though single readings can be large or run the other way; further: on the % scale 0 is the no-effect control and ±100 the full control effect; nearly all actives have a fitted effect of over 50% in size
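Fission yeast strain RE007, carrying one chromosomally integrated HIV-1 vpr copy, was seeded at OD 0.01 in PMG+AL medium with 23 nL pinned compound. After 24 h at 30 °C and 99% humidity, viability was read by BacTiter-Glo luminescence.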
LmPK inhibitor: blocks Leishmania mexicana pyruvate kinase activity. Potency, µM (top dose mostly 57.5 µM), for inactives: top-dose activity change, negative = inhibition, usual class: inhibitors. Q27686. purified LmPK, Kinase-Glo ATP luminescence, 1 h. 0.37% of 290,000 active; further: on the % scale 0 is the no-effect control and ±100 the full control effect
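Purified LmPK (0.1 nM) with 0.5 mM PEP and 0.1 mM ADP in imidazole buffer pH 7.2 with MgCl2/KCl, 1 h at room temperature. ATP formed was read by luciferase luminescence and normalized to no-enzyme and uninhibited controls.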
Starred values were filed as active, the others as inactive; [ ] = another dose, or the depositor's remark. Unless noted, the call rests on the fitted dose curve; in most records, active means well fitted curve in the direction sought with a large enough effect; inconclusive means small, poorly fitted or top-dose-only effect, or another doubt; inactive means no such curve, though single readings can be large; an effect the other way counts as inactive or inconclusive. Potency means the concentration at half of the fitted maximal effect.

For COc1nc(C)ccc1-c1noc(-c2ccccn2)n1 the results were Tb PYK inh -5.2%, NS1 inh -6.1%, Sm TGR inh 5.2%, FBPA Giardia inh 18.5%, RE007 growth inh 0.7% and LmPK inhibitor 22.4µM*.
COc1cc(-c2n[nH]c(=S)n2/N=C/c2cccn2C)cc(OC)c1OC was read as Tb PYK inh inconclusive, NS1 inh 4.5%, Sm TGR inh -3.4%, FBPA Giardia inh -14.6%, RE007 growth inh 9.0% and LmPK inhibitor 7.94µM*.
For N#Cc1ccc2c(c1)C[C@]1(c3ccsc3)Oc3c(c(=O)oc4ccccc34)C2O1 the results were NS1 inh 18.7%, Sm TGR inh 7.08µM*, FBPA Giardia inh -1.3%[12.9 µM] and LmPK inhibitor -3.0%[11.5 µM].
O=C(Cc1csc(N2CCOCC2)n1)N/N=C/c1ccc(O)c(O)c1O was read as Tb PYK inh -3.8%, Sm TGR inh inconclusive, FBPA Giardia inh 7.92µM*, RE007 growth inh 12.1% and LmPK inhibitor -2.3%.
Screening COc1ccc(N2Cc3cccc(C(=O)Nc4ccc(C)c(C)c4)c3C2=O)cc1 returned Tb PYK inh 6.6% and Sm TGR inh -1.5%.
Screening COc1ccc(OC)c(N(CC(=O)NCc2ccccc2)S(=O)(=O)c2ccc(OC)c(OC)c2)c1 returned Tb PYK inh 1.0%, NS1 inh inconclusive, Sm TGR inh 25.1µM*, RE007 growth inh 1.5% and LmPK inhibitor -11.1%.
`O=C(c1ccccc1)C1C(c2ccccc2)C1[N+](=O)[O-]` (stereo not drawn) gave Tb PYK inh 2.9%, NS1 inh 9.4%, Sm TGR inh 8.1%, FBPA Giardia inh 0.7%, RE007 growth inh 11.1% and LmPK inhibitor 7.2%.
`Oc1cc2c(cc1O)[C@H]1c3ccc(O)c(O)c3OC[C@@]1(O)C2` gave Tb PYK inh 5.62µM*, Sm TGR inh 2.24µM*, FBPA Giardia inh inconclusive and RE007 growth inh -26.7%.
For COc1ccc2c(c1)CC(NC(=O)Nc1cc(Cl)ccc1OC)CO2 (stereo not drawn) the results were Tb PYK inh 1.5% and Sm TGR inh -1.9%.
For COc1ccccc1CNC(=O)c1cc(-c2ccccc2)nn1CC1CC(c2cccnc2)=NO1 (stereo not drawn) the results were Tb PYK inh -2.6% and RE007 growth inh 13.1%.
Cc1ccccc1NC(=O)CNC(=O)Cc1cccc2ccccc12 was read as Tb PYK inh -2.6%, Sm TGR inh -0.3% and RE007 growth inh -6.8%.
For Cc1ccc(/C=C2/C(=O)NC(=O)N(Cc3ccc(F)cc3)C2=O)o1 the results were NS1 inh 2.6%, Sm TGR inh 20µM*, FBPA Giardia inh 2.1% and LmPK inhibitor 3.5%.
O=C/C=C/c1ccc(O)cc1 was read as FBPA Giardia inh -0.8%.
`COc1cccc(CNC(=O)CSc2ccc(-c3ccco3)nn2)c1` gave Tb PYK inh -2.7%, Sm TGR inh 8.91µM*, FBPA Giardia inh -3.7%, RE007 growth inh 5.3% and LmPK inhibitor -1.8%.
`CC(C)C(=O)NC(Oc1ccccc1Cl)C(Cl)(Cl)Cl` (stereo not drawn) gave Tb PYK inh -1.6%, Sm TGR inh 25.1µM*, FBPA Giardia inh -0.1%, RE007 growth inh 5.5% and LmPK inhibitor 9.6%.
For CC(=O)c1cccc(NC(=O)CSc2ccc(-c3ccco3)nn2)c1 the results were Tb PYK inh inconclusive, NS1 inh 17.2%, Sm TGR inh inconclusive, RE007 growth inh -11.3% and LmPK inhibitor -1.9%.
`CN1CCN(S(=O)(=O)c2ccc(NC(=S)NC(=O)c3ccc(Cl)cc3)cc2)CC1` gave Tb PYK inh -5.8%, NS1 inh 10.6%, Sm TGR inh 22.4µM*, FBPA Giardia inh -4.1%, RE007 growth inh 8.4% and LmPK inhibitor 0.1%.
`CC(=O)Nc1ccc(S(=O)(=O)NCc2ccc(C)n2C)cc1` gave Tb PYK inh -2.4%, NS1 inh inconclusive, Sm TGR inh 14.1µM*, FBPA Giardia inh -8.3%, RE007 growth inh -5.8% and LmPK inhibitor -2.1%.
For CCOc1ccc(OCc2ccc(C(=O)NCC3CCCO3)o2)cc1 (stereo not drawn) the results were Tb PYK inh -1.7%, NS1 inh -19.2%, Sm TGR inh -9.7%, FBPA Giardia inh 2.3%, RE007 growth inh 5.7% and LmPK inhibitor 6.3%.
For O=C(CCn1cnc2onc(-c3ccc(F)cc3)c2c1=O)Nc1ccc(F)c(Cl)c1 the results were Tb PYK inh 2.9% and Sm TGR inh 5.6%.
For C=C1C(=O)O[C@H]2C[C@@H](C)[C@@H]3C=CC(=O)[C@@]3(C)C[C@H]12 the results were Tb PYK inh -1.0%, NS1 inh -3.0%, Sm TGR inh 35.5µM*, FBPA Giardia inh 2.9%, RE007 growth inh -17.7% and LmPK inhibitor 0.2%.
Screening CSCCC(=O)N(C)CC1CCN(CCc2cccc(C(F)(F)F)c2)CC1 returned Tb PYK inh 0.2%, NS1 inh 6.9%, Sm TGR inh -19.6%, FBPA Giardia inh 5.2%, RE007 growth inh -9.9% and LmPK inhibitor 2.6%.
`Cc1ccc(N2C(=O)/C(=C/c3ccc(CN(CCC#N)S(C)(=O)=O)o3)C(=O)NC2=S)cc1C` gave NS1 inh 16.1%, Sm TGR inh 3.16µM*, FBPA Giardia inh inconclusive and LmPK inhibitor 3.1%.
`O=C(NCc1ccc2c(c1)OCO2)c1ccc2c(c1)N(Cc1cccc(Cl)c1)C(=O)c1ccccc1S2=O` (stereo not drawn) gave Tb PYK inh -4.5% and Sm TGR inh -4.9%.
CCOc1ccc(N(CC)C(=O)c2cc3c(s2)-c2ccccc2OC3)cc1 was read as Tb PYK inh -2.4% and Sm TGR inh 15.1%.
For Cc1ccc(Cl)cc1N1C(=O)CC(Sc2ncccn2)C1=O (stereo not drawn) the results were Tb PYK inh -5.6%, NS1 inh -7.5%, Sm TGR inh 25.1µM*, FBPA Giardia inh 0.5%, RE007 growth inh -0.8% and LmPK inhibitor -0.7%.
`COC(=O)Nc1sc2c(c1C(=O)N1CCOCC1)CCC(C)C2` (stereo not drawn) gave Tb PYK inh -1.1%, NS1 inh -3.0%, Sm TGR inh 44.7µM*, FBPA Giardia inh -26.7%, RE007 growth inh -6.3% and LmPK inhibitor -9.8%.
